Experimental data from PubChem BioAssay (NCI).
About 83,000 compounds went through this panel and 20% of them were active in at least one assay; those are over-represented in the sample as a whole.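 Assay: single dose, 48 h. Readout: percent growth (0 = no net growth; negative = cell death). Active: <10.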 The source made the active and inactive calls.

Experiments:
Assay in all cases: NCI-60 one-dose screen, 48 h (100 = growth as untreated, 0 = no growth, -100 = all killed)
HCT-15 colon = settings: 10 µM unless noted
HT29 colon = settings: 10 µM unless noted
SNB-75 CNS = settings: 10 µM unless noted
SNB-19 CNS = settings: 10 µM unless noted
U251 CNS = settings: 10 µM unless noted
PC-3 prostate = settings: 10 µM unless noted
SK-MEL-5 melanoma = settings: 10 µM unless noted
UACC-62 melanoma = settings: 10 µM unless noted
LOX IMVI melanoma = settings: 10 µM unless noted
SK-MEL-28 melanoma = settings: 10 µM unless noted
SK-MEL-2 melanoma = settings: 10 µM unless noted
SN12C renal = settings: 10 µM unless noted
UO-31 renal = settings: 10 µM unless noted
TK-10 renal = settings: 10 µM unless noted
ACHN renal = settings: 10 µM unless noted
CAKI-1 renal = settings: 10 µM unless noted
A498 renal = settings: 10 µM unless noted
CCRF-CEM leukemia = settings: 10 µM
MOLT-4 leukemia = settings: 10 µM unless noted
EKVX NSCLC = settings: 10 µM

Measured: growth

CCN(CC)CCCNc1c2ccc(Cl)cc2nc2ccc(OC)cc12
inactive: SNB-19 CNS 10.2% | UACC-62 melanoma 50.3% | SN12C renal 10.7%
active: HCT-15 colon 1.74% | HT29 colon -15.4% | SNB-75 CNS -44.9% | U251 CNS -14.9% | PC-3 prostate -34.6% | SK-MEL-5 melanoma -96.3% | LOX IMVI melanoma -43.1% | SK-MEL-28 melanoma -72.3% | SK-MEL-2 melanoma -3.63% | UO-31 renal -69.2% | TK-10 renal -4.36% | ACHN renal 1.29% | CAKI-1 renal 4.67% | A498 renal -62.2% | CCRF-CEM leukemia -10.1% | MOLT-4 leukemia -20.8%

CC(=O)OC1/C=C\CC/C=C\C1 (stereo not given)
inactive: HCT-15 colon 98% | HT29 colon 109% | SNB-75 CNS 82.6% | SNB-19 CNS 100% | U251 CNS 96.6% | PC-3 prostate 96.4% | SK-MEL-5 melanoma 98.8% | UACC-62 melanoma 101% | LOX IMVI melanoma 106% | SK-MEL-28 melanoma 111% | SK-MEL-2 melanoma 109% | SN12C renal 95.8% | UO-31 renal 93.5% | TK-10 renal 124% | ACHN renal 96.3% | CAKI-1 renal 99.2% | A498 renal 86.9% | CCRF-CEM leukemia 103% | MOLT-4 leukemia 116%

O=C(NC1CCN(Cc2ccccc2)CC1)c1cc(-c2cccnc2)nc2ccc(Cl)cc12
active: HCT-15 colon 9.1% | HT29 colon 4.33% | UACC-62 melanoma 8.77%
inactive: SNB-75 CNS 95.6% | SNB-19 CNS 91.4% | U251 CNS 56.2% | PC-3 prostate 69.2% | SK-MEL-5 melanoma 50.2% | LOX IMVI melanoma 45.2% | SK-MEL-28 melanoma 94.1% | SK-MEL-2 melanoma 100% | SN12C renal 63.1% | UO-31 renal 69.2% | TK-10 renal 81.6% | ACHN renal 81.2% | CAKI-1 renal 82.6% | A498 renal 67.2% | CCRF-CEM leukemia 64% | MOLT-4 leukemia 58.9%

O=C1C=C(OCC=C(C(F)(F)F)C(F)(F)F)c2ccccc2C1=O
inactive: HCT-15 colon 11% | SNB-75 CNS 66.6% | SNB-19 CNS 61% | U251 CNS 39.7% | SK-MEL-5 melanoma 33.5% | UACC-62 melanoma 63.7% | SK-MEL-2 melanoma 12.4% | UO-31 renal 49.9% | TK-10 renal 53.5% | A498 renal 80.9%
active: HT29 colon 6.37% | PC-3 prostate -19% | LOX IMVI melanoma -62.4% | SK-MEL-28 melanoma -17.5% | SN12C renal -15.1% | ACHN renal 1.45% | CAKI-1 renal 4.75% | CCRF-CEM leukemia -33.9% | MOLT-4 leukemia -36.9%

CC(=O)CCS(=O)c1ccccc1 (stereo not given)
inactive: HCT-15 colon 110% | HT29 colon 97.8% | SNB-75 CNS 96% | SNB-19 CNS 98.2% | U251 CNS 97.2% | PC-3 prostate 94.6% | SK-MEL-5 melanoma 102% | UACC-62 melanoma 99.6% | LOX IMVI melanoma 97.1% | SK-MEL-28 melanoma 109% | SK-MEL-2 melanoma 97.1% | EKVX NSCLC 106% | SN12C renal 98.6% | UO-31 renal 85.8% | TK-10 renal 89% | ACHN renal 112% | CCRF-CEM leukemia 101% | MOLT-4 leukemia 98.3%

CC([C@H]1CC=C2C3CCC4=C[C@@H](N(C)C)CC[C@]4(C)C3CC[C@@]21C)N(C)C (stereo not given in full)
inactive: SNB-75 CNS 32.4% | SNB-19 CNS 79.7% | U251 CNS 31.5% | PC-3 prostate 42.3% | SK-MEL-5 melanoma 23.6% | SK-MEL-2 melanoma 90.8% | SN12C renal 21.5% | TK-10 renal 95.5% | ACHN renal 48.1% | A498 renal 96.4% | CCRF-CEM leukemia 43.4% | MOLT-4 leukemia 73.5%
active: HCT-15 colon -20.7% | HT29 colon -18.3% | UACC-62 melanoma -58.3% | LOX IMVI melanoma -46.5% | SK-MEL-28 melanoma -33.6% | EKVX NSCLC -38.8% | CAKI-1 renal -48.8%

NC(CSC(c1ccccc1)(c1ccccc1)c1ccccc1)C(=O)NCC(=O)O (stereo not given)
inactive: HCT-15 colon 73.2% | HT29 colon 101% | SNB-75 CNS 76.1% | SNB-19 CNS 85.7% | U251 CNS 38.3% | PC-3 prostate 81.9% | SK-MEL-5 melanoma 44.3% | UACC-62 melanoma 62.5% | LOX IMVI melanoma 81.4% | SK-MEL-28 melanoma 63.3% | SK-MEL-2 melanoma 38.3% | SN12C renal 70.7% | UO-31 renal 84.4% | TK-10 renal 98.8% | ACHN renal 88.4% | A498 renal 65% | CCRF-CEM leukemia 53.5% | MOLT-4 leukemia 83.7%

CC(O)c1cc[cH-]c1.[Fe+2].c1cc[cH-]c1 (stereo not given)
inactive: HCT-15 colon 95.3% | HT29 colon 110% | SNB-75 CNS 92% | SNB-19 CNS 105% | U251 CNS 98.2% | PC-3 prostate 98.2% | SK-MEL-5 melanoma 98.2% | UACC-62 melanoma 108% | LOX IMVI melanoma 126% | SK-MEL-28 melanoma 112% | SK-MEL-2 melanoma 109% | SN12C renal 98.9% | UO-31 renal 86.5% | TK-10 renal 96% | ACHN renal 89.8% | CAKI-1 renal 88% | A498 renal 103% | MOLT-4 leukemia 89.3%

COc1ccc(/C=C/C(=O)/C=C/c2cc3ccccc3[nH]c2=O)cc1
active: HT29 colon 3.66% | LOX IMVI melanoma -21% | CCRF-CEM leukemia 8.49%
inactive: HCT-15 colon 75.3% | SNB-75 CNS 61.6% | SNB-19 CNS 79.6% | U251 CNS 13.7% | PC-3 prostate 52.4% | SK-MEL-5 melanoma 86.7% | UACC-62 melanoma 53.5% | SK-MEL-28 melanoma 79.6% | SK-MEL-2 melanoma 95.9% | SN12C renal 66.5% | UO-31 renal 94.4% | TK-10 renal 118% | ACHN renal 84.1% | CAKI-1 renal 98.2% | A498 renal 100% | MOLT-4 leukemia 19.4%

CCCCCCCCCCCCCCCCNC(=S)N/N=C/c1ccc(OC)cc1
inactive: HCT-15 colon 108% | HT29 colon 102% | SNB-75 CNS 113% | SNB-19 CNS 99.8% | U251 CNS 97.9% | PC-3 prostate 88.5% | SK-MEL-5 melanoma 99.9% | UACC-62 melanoma 93.2% | LOX IMVI melanoma 108% | SK-MEL-28 melanoma 109% | SK-MEL-2 melanoma 107% | SN12C renal 93.5% | UO-31 renal 78% | TK-10 renal 110% | ACHN renal 104% | CAKI-1 renal 92% | A498 renal 113% | MOLT-4 leukemia 106%

CC(O)CN(CC(C)O)N(CC(C)O)CC(C)O (stereo not given)
inactive: HCT-15 colon 93.6% | HT29 colon 99.3% | SNB-75 CNS 93.1% | SNB-19 CNS 99.1% | U251 CNS 90.9% | PC-3 prostate 99.4% | SK-MEL-5 melanoma 105% | UACC-62 melanoma 102% | LOX IMVI melanoma 93.7% | SK-MEL-28 melanoma 107% | SK-MEL-2 melanoma 121% | SN12C renal 107% | UO-31 renal 91.1% | TK-10 renal 99.3% | ACHN renal 99% | CAKI-1 renal 98.9% | A498 renal 104% | MOLT-4 leukemia 102%

O=C(CCl)NC1c2ccccc2Oc2ccccc21
inactive: HCT-15 colon 50.8% | HT29 colon 80.5% | SNB-75 CNS 74.5% | SNB-19 CNS 94.3% | U251 CNS 47.7% | PC-3 prostate 80.7% | SK-MEL-5 melanoma 73.8% | UACC-62 melanoma 68.1% | SK-MEL-28 melanoma 92% | SK-MEL-2 melanoma 63% | SN12C renal 81.1% | UO-31 renal 92.1% | TK-10 renal 84.4% | ACHN renal 72.4% | CAKI-1 renal 64.6% | A498 renal 97.3% | MOLT-4 leukemia 62.6%
active: LOX IMVI melanoma -1.57%

CSCc1ncc(-c2ccc(C(F)(F)F)cc2)c(NC2CCCCCC2)n1
inactive: HCT-15 colon 64.9% [25 µM] | HT29 colon 64.9% [25 µM] | SNB-75 CNS 71.6% [25 µM] | SNB-19 CNS 73.1% [25 µM] | U251 CNS 68.5% [25 µM] | SK-MEL-5 melanoma 78.6% [25 µM] | UACC-62 melanoma 70.2% [25 µM] | LOX IMVI melanoma 82.7% [25 µM] | SK-MEL-28 melanoma 95.6% [25 µM] | SK-MEL-2 melanoma 57.5% [25 µM] | SN12C renal 83.2% [25 µM] | UO-31 renal 51.9% [25 µM] | TK-10 renal 97% [25 µM] | ACHN renal 77.9% [25 µM] | CAKI-1 renal 25.1% [25 µM] | A498 renal 60.8% [25 µM] | MOLT-4 leukemia 23% [25 µM]
active: PC-3 prostate -5.89% [25 µM]

COC(=O)[C@H](Cc1cn(C)cn1)NC(=O)[C@H](Cc1c[nH]c2ccccc12)NC(=O)Nc1cc(C(F)(F)F)cc(C(F)(F)F)c1
active: HT29 colon -84.2% [100 µM] | SNB-75 CNS -85.5% [100 µM] | SNB-19 CNS -91% [100 µM] | U251 CNS -89.5% [100 µM] | PC-3 prostate -89.4% [100 µM] | SK-MEL-5 melanoma -51.3% [100 µM] | UACC-62 melanoma -92.9% [100 µM] | LOX IMVI melanoma -83.5% [100 µM] | SK-MEL-28 melanoma -80.3% [100 µM] | SK-MEL-2 melanoma -82.6% [100 µM] | SN12C renal -83.7% [100 µM] | TK-10 renal -66.2% [100 µM] | ACHN renal -38% [100 µM] | A498 renal -35.8% [100 µM] | MOLT-4 leukemia -45.8% [100 µM]
inactive: HCT-15 colon 27.7% [100 µM] | UO-31 renal 22.5% [100 µM]

CCCCCCCCC(=O)Nc1ccc(O)cc1
inactive: HCT-15 colon 94.6% | HT29 colon 94.2% | SNB-75 CNS 76.8% | SNB-19 CNS 112% | U251 CNS 91.4% | PC-3 prostate 83.2% | SK-MEL-5 melanoma 96.7% | UACC-62 melanoma 92.1% | LOX IMVI melanoma 84.8% | SK-MEL-28 melanoma 99.7% | SK-MEL-2 melanoma 93% | SN12C renal 94.3% | UO-31 renal 61.9% | TK-10 renal 87.1% | ACHN renal 79.2% | CAKI-1 renal 93.9% | A498 renal 102% | MOLT-4 leukemia 57.9%
